Results from the supplement of paper PMC10338343.
± gives the standard deviation.

The sequences below were run on MILI (PIWIL2) piRISC loaded with L1MC piRNA (26 nt) (assay: pre-steady-state target cleavage rate (min^-1); guide: L1MC piRNA 5'p-UAACUAAAUACUAUGCAAGCUGUAGG; MIWI and MILI are mouse PIWI proteins and EfPiwi is from a freshwater sponge; tags in brackets are library labels; higher = faster piRNA-guided slicing of the target). Conditions: auxiliary factor: 500 nM mouse GTSF1.
Method: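 Cleave-'n-Seq: a library of target RNAs (target site embedded in constant flanks, ACAGCATTCCGCGTTAGTGATATCCG... 5' flank; DNA-blocked outside the site) at 0.1 nM was incubated with 1 nM active mouse MILI or MIWI piRISC (synthetic 5'-monophosphorylated piRNA guide) with or without 500 nM mouse GTSF1 at 33 °C for 1 min to 16 h. Uncleaved targets were sequenced and normalised to non-target controls, and the pooled three trials were fitted to a burst-and-steady-state model to give the pre-steady-state cleavage rate (min^-1; k3 is constrained to at most 1e-4). Sequence is the target site only; target names encode pairing extent (gX:gY) and contiguous / 1-mismatch / 2-mismatch / bulge geometry. Fits with R² ≤ 0 are excluded.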

Row | Sequence | pre-steady-state target cleavage rate
1 | UCCUGCUACAGCUUGCAUAGUAUAUAGUAA | 0.0474 ± 0.018
2 | UCCUGGAUGAGCAUGCAUAGUAUUUACUUA | 0.122 ± 0.029
3 | UCCUGCUACAGCUUGGAUAGUAUAUAGUUA | 0.222 ± 0.026
4 | UCCUGGAACAGCUUGCAUAGUAUUUAGUUC [g2:g23:cont:t1C] | 0.191 ± 0.024
5 | UCCUGCUACAGCUUGCAUAGUAUUUAUUA | 0.0696 ± 0.017
6 | UCCUGCUAGAGCUUGCUUAGUAUUUAGUUA | 0.162 ± 0.01
7 | UCCUGGAACAGCUUGCAUAGUUUUAGUUA | 0.0123 ± 0.0053
8 | UCCUGGAACAGCUUGCAUAGUAUAUAGUUA | 0.296 ± 0.029
9 | UCCUGGAUGUGCUUGCUAGUAUUUAGUUA | 0.00654 ± 0.0035
10 | UCCUGCUACUCGUUGCAUAGUAUUUAGUUA | 0.242 ± 0.014
11 | UCCUGGAUGAGCUUGCAUAGUAUCUUAGUUA | 0.148 ± 0.017
12 | UCCUGGAUGUCCUUGCAUAGUAUUAAGUAA | 0.0433 ± 0.013
13 | UCCUGGUACAGCUUGCAUAGAAUUUAGUAA | 0.0567 ± 0.024
14 | UCCUGGAUGAGCUUGCUAAGUAUUUAGUUA | 0.0294 ± 0.0061
15 | UCCUGGAACAGCUAGCAUAGUAUUUAGUUA | 0.242 ± 0.019
16 | UCCUGCUACUGCUUGCAUUGUAUUUAGUUA | 0.211 ± 0.018
17 | UCCUGCUUCAGCUUGCAUAGUAUUUACUUA | 0.116 ± 0.021
18 | UCCUGGAUGAGCUUGCAUAGUGAUUUAGUUA | 0.00836 ± 0.0043
19 | UCCUCCUACAGCUUGCAUAGUAUUUAGUUC [g2:g26:cont:t1C] | 0.283 ± 0.016
20 | UCCUCCAUGAGCUUGCAUAGUAUUUACAAA | 0.0266 ± 0.0095
21 | UCCUGGAUGUCGUUGCAUAGUAAUAAGUUA | 0.0113 ± 0.004
22 | UCCUCCUACAGCUUGCAUUGUAUUUUGUUA | 0.0994 ± 0.015
23 | UCCUGGUACAGCUUGCAAAGUAUUAAGUUA | 0.0919 ± 0.018

Same assay, conditions: auxiliary factor: none (no GTSF1)

Row | Sequence | pre-steady-state target cleavage rate
24 | UCCUGGAUGAGCAUGCAUAGUAUUUACUUA | 0.00352 ± 0.0028
25 | UCCUGCUACAGCUUGGAUAGUAUAUAGUUA | 0.00442 ± 0.0023
26 | UCCUGGAACAGCUUGCAUAGUAUUUAGUUC [g2:g23:cont:t1C] | 0.00602 ± 0.0018
27 | UCCUGCUAGAGCUUGCUUAGUAUUUAGUUA | 0.00643 ± 0.002
28 | UCCUGGAUGUCGAACGUAUCUAUUUAGUCUA | < 0.0001
29 | UCCUGGAACAGCUUGCAUAGUAUAUAGUUA | 0.00847 ± 0.0025
30 | UCCUGGAUGUGCUUGCUAGUAUUUAGUUA | 0.00432 ± 0.0028
31 | UCCUGCUACUCGUUGCAUAGUAUUUAGUUA | 0.0082 ± 0.0022
32 | UCCUGGAUGAGCUUGCAUAGUAUCUUAGUUA | 0.00732 ± 0.0024
33 | UCCUGGAUGAGCUUGCUAAGUAUUUAGUUA | 0.00602 ± 0.0023
34 | UCCUGGAACAGCUAGCAUAGUAUUUAGUUA | 0.00629 ± 0.0023
35 | UCCUGCUACUGCUUGCAUUGUAUUUAGUUA | 0.0081 ± 0.0024
36 | UCCUGGAUCAGCUUCCAUAGUAUUAAGUUA | < 0.0001
37 | UCCUGCUUCAGCUUGCAUAGUAUUUACUUA | 0.00294 ± 0.0023
38 | UCCUGGAUGAGCUUGCAUAGUGAUUUAGUUA | 0.00434 ± 0.0027
39 | UCCUCCUACAGCUUGCAUAGUAUUUAGUUC [g2:g26:cont:t1C] | 0.0143 ± 0.0047
40 | UCCUCCUACAGCUUGCAUUGUAUUUUGUUA | 0.00327 ± 0.0022
41 | UCCUGGUACAGCUUGCAAAGUAUUAAGUUA | 0.00406 ± 0.0027
